Consider six molecules from PubChem BioAssay.

The subject of test [1] is Plasmodium falciparum Sir2 (PF13_0152, Sir2A). The test can be described thus: Plasmodium falciparum Sir2A binding compounds – biochemical, small-molecule microarray, 635 nm fluorescence, primary screen (AID 1098).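 Note: score merges spot fluorescence intensity with its signal-to-noise ratio.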 As to conditions: fluorescence 635 nm, higher = more signal.
Test [2] is described as follows: probe aDKK1 binding to arrayed compounds – biochemical, biotinylated probe, 635/667 nm fluorescence, primary screen (AID 1099).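 Note: score merges 667nm spot fluorescence with signal to noise across triplicate slides.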 As to conditions: small-molecule microarray, higher = more signal.
Test [3] is described as follows: probe aCHRDL2 binding to arrayed compounds – biochemical, biotinylated probe, 635/667 nm fluorescence, primary screen (AID 1100). The conditions noted are these: small-molecule microarray, higher = more signal.
Test [4] in a line: change in splice reporter luminescence, either direction, cell-based, HEK293, spliceosome inhibition project, primary screen (AID 1101).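 Note: HEK293 cells carrying a splicing-competent luciferase reporter gene; test concentration not given here.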 As to conditions: HEK293 splicing luciferase reporter, 24 h, higher = more signal, called active from +8 up or from −8 down.
In test [5] the target is Fibroblast growth factor 10 (Homo sapiens) (UniProt O15520). The test can be described thus: compounds binding fibroblast growth factor 10 – biochemical, small-molecule microarray, 635 nm fluorescence, primary screen (AID 1102). The conditions noted are these: FGF10 binding, fluorescence 635 nm, higher = more signal.
The subject of test [6] is glycogen synthase kinase-3 (GSK3A per assay name; protocol says GSK3B). The test can be described thus: compounds binding glycogen synthase kinase-3 – biochemical, small-molecule microarray, 635 nm fluorescence, GSK3A, primary screen (AID 1103). Note: the record names both GSK3A and GSK3B. As to conditions: fluorescence 635 nm, higher = more signal.
Test [7] deals with Epidermal growth factor receptor (Homo sapiens) (UniProt P00533). In words: compounds binding epidermal growth factor receptor – biochemical, small-molecule microarray, 635 nm fluorescence, primary screen (AID 1104).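 Note: score merges 667 nm emission intensity with spot signal to noise over triplicate slides.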 As to conditions: EGFR binding, higher = more signal.
The target of test [8] is Follistatin-related protein 3 (Homo sapiens) (UniProt O95633). In words: compounds binding follistatin-related protein 3 – biochemical, small-molecule microarray, 635 nm fluorescence, primary screen (AID 1105).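 Note: score merges emission near 667 nm and signal to noise per printed spot across three slides.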 As to conditions: FSTL3 binding, higher = more signal.
Test [9] deals with Dickkopf-related protein 1 (Homo sapiens) (UniProt O94907). The test can be described thus: small molecules binding DKK1 protein – biochemical, small-molecule microarray, 635 nm fluorescence scan, primary screen (AID 1106).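 Note: score merges emission near 667 nm with signal to noise over three replicate slides.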 As to conditions: higher = more signal.
Test [10] deals with Inhibin beta A chain (activin A). In words: small molecules binding activin A – biochemical, small-molecule microarray, 635 nm fluorescence scan, primary screen (AID 1107).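 Note: mouse activin A protein probed at 4.33 µg/mL on printed slides; score merges bound-protein fluorescence near 667 nm with spot signal-to-noise.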 As to conditions: INHBA, higher = more signal.
The subject of test [11] is Human papillomavirus type 1a protein E7 (residues 44-93). The test can be described thus: small molecules binding HPV E7 44-93 – biochemical, small-molecule microarray, residues 44-93, 635 nm fluorescence, primary screen (AID 1108).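 Note: E7 fragment applied at 1 µg/mL in TBST for 1 h at 4 C; score combines spot fluorescence with its signal to noise ratio.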 The conditions noted are these: fluorescence 635 nm, higher = more signal.
Test [12] can be described thus: hepatitis C replication reporter changes, two-sided – Huh7 cells, luciferase reporter, HCV replication inhibitor project, primary screen (AID 1109).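 Note: huh7 hepatoma cells harbouring a luciferase neomycin HCV replicon reporter; luciferase luminescence as measure of HCV replicon replication; test concentration not given here.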 The conditions noted are these: Huh7 HCV replicon luciferase reporter, 48 h; higher = more signal.
Test [13] has as its target Left-right determination factor 2 (Homo sapiens) (UniProt O00292). The test can be described thus: small molecules binding LEFTY2 protein – biochemical, small-molecule microarray, 635 nm fluorescence scan, primary screen (AID 1110). As to conditions: higher = more signal.
Test [14] deals with Calmodulin-1 (Homo sapiens) (UniProt P0DP23). In words: small molecules binding calmodulin-1 with EGTA – biochemical, small-molecule microarray, Cy5-labelled CALM1, profiling panel (AID 1111).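 Note: labelled calmodulin applied in Tris saline Tween buffer holding calcium plus EGTA and DTT.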 As to conditions: Cy5-CALM1 binding fluorescence, higher = more signal.
The target is the same in test [15]. The test can be described thus: small molecules binding Ca-loaded calmodulin-1 – biochemical, small-molecule microarray, Cy5-labelled CALM1, plus calcium, artefact control for SMM control-protein annotation, profiling panel (AID 1112).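 Note: score merges spot fluorescence with signal to noise from triplicate slides.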 As to conditions: Cy5-CALM1 binding fluorescence, higher = more signal.
Test [16] is described as follows: probe aWnt5a binding to arrayed compounds – biochemical, biotinylated probe, 635/667 nm fluorescence, primary screen (AID 1113).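 Note: score merges 667 nm fluorescence intensity with signal-to-noise per printed feature.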 As to conditions: small-molecule microarray, higher = more signal.
Test [17] can be described thus: probe aShh binding to arrayed compounds – biochemical, biotinylated probe, 635/667 nm fluorescence, primary screen (AID 1114).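 Note: probe is biotin-labelled aShh protein from a stem cell growth factor screen; measures binding of labelled protein to compounds printed on the slide; score merges feature fluorescence at 667 nm with signal-to-noise.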 As to conditions: small-molecule microarray, higher = more signal.
Test [18] is described as follows: probe aNog binding to arrayed compounds – biochemical, biotinylated probe, 635/667 nm fluorescence, primary screen (AID 1115).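 Note: probe is biotinylated aNog protein used at 0.15 µg/mL for 1 h at 4 C; z-score combines 667 nm fluorescence of each spot with its signal to noise.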 The conditions noted are these: small-molecule microarray, higher = more signal.
In test [19] the target is Torsin-1A-interacting protein 1 (Homo sapiens) (UniProt Q5JTV8). The test can be described thus: compound microarray binding of lysate hLAP1 – cell lysate, small-molecule microarray, COS7 lysate, 635/667 nm fluorescence, primary screen (AID 1116). As to conditions: 635 nm fluorescence, higher = more signal.
The target of test [20] is Alpha-bungarotoxin (Bungarus multicinctus) (UniProt P60615). The test can be described thus: compounds binding labelled alpha-BTX control protein – biochemical, small-molecule microarray, Alexa647 label, 635/667 nm fluorescence, artefact control for SMM control protein annotation, profiling panel (AID 1117). As to conditions: alpha-BTX-A647 binding fluorescence, higher = more signal.

Molecules are shown by their SMILES. The source made the active and inactive calls.

Sequence of Epidermal growth factor receptor (Homo sapiens) (P00533 whole entry, looked up): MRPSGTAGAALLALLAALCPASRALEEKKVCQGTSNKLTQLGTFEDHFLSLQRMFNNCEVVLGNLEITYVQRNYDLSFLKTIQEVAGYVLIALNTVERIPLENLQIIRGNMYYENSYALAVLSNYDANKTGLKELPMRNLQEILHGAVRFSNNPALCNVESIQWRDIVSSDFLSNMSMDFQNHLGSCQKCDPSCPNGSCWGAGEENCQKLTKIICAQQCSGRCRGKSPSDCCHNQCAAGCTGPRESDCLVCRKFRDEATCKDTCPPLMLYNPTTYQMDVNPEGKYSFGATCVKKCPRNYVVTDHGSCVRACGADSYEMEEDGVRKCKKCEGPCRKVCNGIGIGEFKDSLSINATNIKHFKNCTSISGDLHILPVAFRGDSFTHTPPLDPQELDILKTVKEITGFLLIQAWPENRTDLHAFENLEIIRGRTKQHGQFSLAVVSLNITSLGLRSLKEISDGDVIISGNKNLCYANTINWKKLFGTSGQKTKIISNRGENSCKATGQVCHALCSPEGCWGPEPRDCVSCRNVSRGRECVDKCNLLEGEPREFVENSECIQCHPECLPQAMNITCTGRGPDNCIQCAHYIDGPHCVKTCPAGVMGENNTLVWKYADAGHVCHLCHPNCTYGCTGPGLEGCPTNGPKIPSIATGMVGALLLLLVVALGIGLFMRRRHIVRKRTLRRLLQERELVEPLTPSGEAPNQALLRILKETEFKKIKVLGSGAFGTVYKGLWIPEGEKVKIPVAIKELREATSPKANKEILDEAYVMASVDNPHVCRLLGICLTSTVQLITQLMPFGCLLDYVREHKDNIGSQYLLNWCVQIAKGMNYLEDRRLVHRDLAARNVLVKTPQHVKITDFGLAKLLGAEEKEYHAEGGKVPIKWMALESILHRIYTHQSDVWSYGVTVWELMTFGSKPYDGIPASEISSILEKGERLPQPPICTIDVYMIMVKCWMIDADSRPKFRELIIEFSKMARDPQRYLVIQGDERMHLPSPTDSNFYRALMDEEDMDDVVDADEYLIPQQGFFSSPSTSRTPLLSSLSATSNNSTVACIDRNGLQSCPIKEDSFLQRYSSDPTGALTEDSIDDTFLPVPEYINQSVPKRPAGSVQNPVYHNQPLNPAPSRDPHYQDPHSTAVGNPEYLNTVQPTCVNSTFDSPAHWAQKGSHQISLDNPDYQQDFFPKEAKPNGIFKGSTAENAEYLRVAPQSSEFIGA
Sequence of Torsin-1A-interacting protein 1 (Homo sapiens) (Q5JTV8 whole entry, looked up): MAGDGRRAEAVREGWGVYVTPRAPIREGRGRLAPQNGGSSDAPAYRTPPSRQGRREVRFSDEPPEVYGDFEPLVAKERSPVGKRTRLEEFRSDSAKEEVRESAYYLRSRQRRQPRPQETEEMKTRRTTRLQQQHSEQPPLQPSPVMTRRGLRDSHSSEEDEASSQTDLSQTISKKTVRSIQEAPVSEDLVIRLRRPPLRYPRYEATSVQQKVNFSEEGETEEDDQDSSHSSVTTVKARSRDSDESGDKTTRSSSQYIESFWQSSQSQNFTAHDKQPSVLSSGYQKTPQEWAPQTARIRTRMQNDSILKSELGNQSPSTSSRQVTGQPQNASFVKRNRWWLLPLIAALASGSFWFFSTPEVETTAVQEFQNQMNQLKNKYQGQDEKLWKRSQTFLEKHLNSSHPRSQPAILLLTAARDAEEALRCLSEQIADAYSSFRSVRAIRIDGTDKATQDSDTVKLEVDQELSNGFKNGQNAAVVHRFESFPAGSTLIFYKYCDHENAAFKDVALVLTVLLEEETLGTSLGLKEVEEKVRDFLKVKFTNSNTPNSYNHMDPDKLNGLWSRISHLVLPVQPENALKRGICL
Sequence of Fibroblast growth factor 10 (Homo sapiens) (O15520 whole entry, looked up): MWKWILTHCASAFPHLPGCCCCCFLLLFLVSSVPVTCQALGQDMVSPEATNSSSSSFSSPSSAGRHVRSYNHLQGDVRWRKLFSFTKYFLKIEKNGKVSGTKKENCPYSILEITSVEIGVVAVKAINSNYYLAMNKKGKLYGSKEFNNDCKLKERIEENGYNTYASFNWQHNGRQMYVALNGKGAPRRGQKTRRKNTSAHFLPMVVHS
Sequence of Dickkopf-related protein 1 (Homo sapiens) (O94907 whole entry, looked up): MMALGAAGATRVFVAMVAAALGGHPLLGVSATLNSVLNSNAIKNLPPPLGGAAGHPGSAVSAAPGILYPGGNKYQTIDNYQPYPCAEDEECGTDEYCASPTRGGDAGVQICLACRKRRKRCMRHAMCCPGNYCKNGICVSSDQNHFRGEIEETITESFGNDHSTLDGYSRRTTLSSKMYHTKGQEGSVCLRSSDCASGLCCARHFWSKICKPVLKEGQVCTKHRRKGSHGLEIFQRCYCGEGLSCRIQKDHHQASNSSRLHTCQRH
Sequence of Left-right determination factor 2 (Homo sapiens) (O00292 whole entry, looked up): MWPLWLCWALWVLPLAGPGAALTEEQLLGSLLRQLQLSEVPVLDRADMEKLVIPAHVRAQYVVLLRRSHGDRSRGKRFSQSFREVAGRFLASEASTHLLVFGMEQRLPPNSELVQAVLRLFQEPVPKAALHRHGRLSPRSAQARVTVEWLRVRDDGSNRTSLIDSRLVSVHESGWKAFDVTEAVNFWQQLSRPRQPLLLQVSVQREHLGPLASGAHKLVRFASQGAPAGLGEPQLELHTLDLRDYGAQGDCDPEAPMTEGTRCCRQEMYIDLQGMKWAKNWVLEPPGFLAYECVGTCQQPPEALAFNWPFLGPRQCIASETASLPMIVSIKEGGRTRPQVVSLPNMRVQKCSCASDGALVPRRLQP
Sequence of Follistatin-related protein 3 (Homo sapiens) (O95633 whole entry, looked up): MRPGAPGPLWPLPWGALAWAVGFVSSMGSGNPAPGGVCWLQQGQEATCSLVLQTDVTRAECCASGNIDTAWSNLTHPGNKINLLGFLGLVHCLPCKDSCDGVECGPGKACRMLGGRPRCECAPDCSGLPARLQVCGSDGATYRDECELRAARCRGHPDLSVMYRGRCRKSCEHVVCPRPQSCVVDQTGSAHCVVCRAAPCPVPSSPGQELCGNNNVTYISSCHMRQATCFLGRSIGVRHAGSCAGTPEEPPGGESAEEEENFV
Sequence of Alpha-bungarotoxin (Bungarus multicinctus) (P60615 whole entry, looked up): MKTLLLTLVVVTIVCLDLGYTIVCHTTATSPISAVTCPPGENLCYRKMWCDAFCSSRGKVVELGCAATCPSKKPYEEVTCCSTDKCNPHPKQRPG

Regarding `NC(=O)[C@@]1(CCS(=O)(=O)c2ccccc2)N=C(c2ccc(OCCCO)cc2)O[C@H]1c1ccccc1`, the composite z-score in test [1] is 1.28; in [2], 0.518; in [3], 0.7; in test [5] it was 1.08; in [6], 0.953; in test [7] it was -0.151. The composite z-score in test [8] is -0.437; in test [9], 0.015; in [10], 0.564; in test [11], 1.49; in test [13] it was -0.38; in [14] it was 1.37. Besides, the composite z-score is 0.699 in [15]; 0.0845 in [16]; 0.396 in [17]; 1.28 in test [18]; 1.89 in [19]; 1.42 in test [20]. In addition, the z-score is -0.675 (inactive) in test [4] and -2.05 in test [12].

Turning to `C=CCNC(=O)[C@H]1[C@@H]2C(=O)O[C@@H](c3ccccc3)[C@@H](c3ccccc3)N2[C@@H](c2ccc(O)cc2)[C@]12C(=O)Nc1ccc(C#Cc3ccc(OC)cc3)cc12`, the composite z-score in test [1] was determined as 1.53; in test [2], 0.257; in test [3], 0.536; in test [5], 0.782; in test [6], 1.23; in test [7] it was 0.728. Also, the composite z-score is 1.21 in test [8]; 0.94 in test [9]; -0.13 in [10]; 0.758 in test [11]; 0.884 in test [13]; 0.664 in [14]. Further, the composite z-score was -0.367 in [15]; -0.219 in test [16]; 0.278 in test [17]; 0.409 in [18]; 1.31 in [19]; 0.196 in test [20]. The results for the z-score in test [4] and in [12] were 0.338 (inactive) and -2.06, respectively.

For the molecule `Cc1ccc(C(C)CC(O)C2C=CC3C(=O)NC(=O)C3N2Nc2ccccn2)o1` (stereo not given), the composite z-score in test [1] is 1.22; in test [2], 0.182; in [3], -0.0866; in test [5], 0.228; in test [6], 0.309; in [7] it was 0.401. Also, the composite z-score in test [8] is 0.506; in test [9], 0.906; in [10], 1.25; in test [11] it was 0.0598; in test [13], 0.479; in test [14] it was -0.409. Further, the composite z-score in test [15] was -0.743; in test [16] it was -0.1; in [17], -0.0626; in test [18] it was -0.0863; in test [19], 0.773; in [20], -0.0054. Further, the z-score is 0.802 (inactive) in [4] and -0.146 in test [12].

As to `CCCCN1CC=CC23O[C@@H]4C=CCCOC(=O)C4[C@H]2C(=O)N(CCCO)[C@@H]3C1=O` (stereo not given in full), the composite z-score in [1] is -1.07; in [2] it was -0.132; in test [3] it was -0.114; in [5], -0.649; in test [6], -1.12; in test [7], -0.597. The composite z-score is -0.739 in test [8]; -0.0604 in test [9]; 0.824 in test [10]; -0.73 in test [11]; -0.513 in [13]; -0.479 in test [14]. The composite z-score was -0.503 in test [15]; -0.196 in [16]; -0.2 in [17]; -0.0784 in test [18]; -0.643 in [19]; -1.13 in test [20]. The figures for the z-score in test [4] and in test [12] were -1.21 (inactive) and -1.1, respectively.

For the molecule `COc1ccc([Si](C)(C)[C@@H]2[C@@H](CCO)O[C@]3(C(=O)N(Cc4cccc(N(C=O)c5ccccc5)c4)c4ccccc43)[C@H]2C)cc1`, the composite z-score in test [1] was 0.883; in test [2] it was 0.0396; in [3] it was 0.541; in test [5], -0.0644; in test [6] it was 0.364; in test [7] it was -0.222. Also, the composite z-score was -0.0339 in [8]; -0.0116 in test [9]; 1.03 in test [10]; -0.179 in [11]; -0.223 in [13]; 1.13 in [14]. Further, the composite z-score in test [15] is 1.09; in test [16], -0.176; in test [17], 0.0611; in test [18], -0.0002; in test [19], 0.494; in [20] it was 0.956. The z-score in [4] is -2.49 (inactive); in test [12], -4.85.

With `O=C1OCC=C[C@H]2OC34C=CCN(Cc5ccccc5)C(=O)[C@H]3N(CCCO)C(=O)[C@@H]4[C@@H]12` (stereo not given in full), the composite z-score in [1] is 0.995; in test [2], 1.16; in test [3], 0.907; in [5] it was 0.0676; in test [6] it was 0.301; in [7] it was -0.692. Besides, the composite z-score is 0.37 in test [8]; -0.896 in test [9]; 1.22 in test [10]; 1.22 in test [11]; -0.406 in test [13]; 1.19 in [14]. Also, the composite z-score was 0.918 in test [15]; 0.0474 in test [16]; 0.63 in [17]; 0.134 in [18]; 0.627 in test [19]; -0.162 in test [20]. Besides, the z-score in test [4] was -0.589 (inactive); in [12], -0.789.
